Experimental data taken from PubChem BioAssay AID743279 (National Center for Advancing Translational Sciences (NCATS), 2014).
About 17,000 (4.7%) of roughly 360,000 compounds were called active. About 5% were inconclusive and are not listed. The list comes from a sample in which actives are over-represented; it also holds similar structures and randomly drawn compounds. Unmarked numbers belong to inactive results. Cut-off read from the data, not from the text of the source: active = activity change below about -50%; inconclusive = mostly about -30% to -49%; inactive = weaker than that.

Assay: qHTS for Inhibitors of Inflammasome Signaling: IL-1-beta AlphaLISA Primary Screen
Conditions: THP-1 LPS/ATP IL-1B secretion, 16 h; at 57.5 µM, active compounds read low
Description: Inflammasomes are a set of intracellular multi-protein complexes that enable autocatalytic activation of inflammatory caspases and drive the innate immune response to counter harmful agents. […] A qHTS assay, based on AlphaLISA technology, was developed to screen the Molecular Libraries Small Molecule Repository (MLSMR) to look for novel inflammasome inhibitors. The assay detects IL-1B using AlphaLISA anti-IL-1B acceptor and donor beads. A decreased emission signal, indicating reduced IL-1B secretion, is the desired outcome for this assay. NIH Chemical Genomics Center [NCGC] NIH Molecular Libraries Probe Centers Network [MLPCN] MLPCN Grant: MH095513 Assay Provider: Shyam Biswal Ph.D., Johns Hopkins University Immunity. 2012 Jul 27;37(1):85-95. PMID: 22819042 [2] Curr Pharm Des. 2012;18(16):2320-8. PMID: 22390695
Three microliters containing 3000 THP-1 cells were dispensed into the wells of solid, white, tissue culture treated Greiner 1,536-well plates. Library compounds and positive control, Glyburide, were pin-transferred (23 nL) by a Kalypsys pin-tool equipped with a 1,536-pin array, resulting in final compound concentration ranges of 2.5 nM to 57.5 uM. After 1 hr of cell culture incubation (37 °C, 5% CO2), 1 microL of 1 microg/mL lipopolysaccharide (250 ng/mL, final) and 5 mM ATP (1.25 mM, final) were added to stimulate the cells. After 16 hr of cell culture incubation with the compounds, 1.5 uL of anti-IL-1B acceptor beads (6 ug/mL, final) and biotinylated antibody (0.6 nM, final) were added to the plate, followed by a 1 hr incubation at ambient temperature. To detect the secreted IL-1B, 1.5 uL of AlphaLISA SA-Donor beads (24 ug/mL, final) were added, followed by 30 min of incubation in the dark at ambient temperature. The AlphaLISA signal was read by a PerkinElmer EnVision plate reader with an ultrasensitive luminescence detector and 1536 Plate HTS AlphaScreen aperture (excitation of 680nm and emission of 615nm).
% is set by controls: 0 for no effect and ±100 for the full control effect.

Going from `CCCc1nc(SCC(=O)Nc2ccc(S(=O)(=O)N(C)C)cc2)c2ccccc2n1` to `CCOC(=O)c1ccn(S(=O)(=O)c2ccc(C)cc2)c1-c1ccccc1`, the activity change rises from -11.4% to 40.2%.

First: CN(C(=O)CSc1nc(C2CC2)nc2ccccc12)c1nc(-c2ccccc2)cs1
Second: Cc1ccc2nc(-c3ccccc3)c(CC3CCCCC3)n2c1
The activity change of the first is lower: -16.2% for the first, -0.767% for the second.

First: CN(N)c1nc(N2CCCC2)nc(N2CCCC2)n1
Second: CN(C(=O)c1cccc(NC(=O)Cc2ccc(NC(=O)C3CCCN(C(=O)C4CC4)C3)cc2)c1)C1CC1 (stereo not drawn)
The activity change of the first is lower: 3.61% for the first, 54.5% for the second.

Going from `O=C(NCc1ccccc1Cl)c1csc([C@@H]2O[C@H](CO)[C@@H](O)[C@H]2O)n1` to `Cc1cc(NC(=O)CCC(=O)N(c2ccccc2)C(C(=O)NC2CCCC2)c2ccncc2)no1` (stereo not drawn), the activity change falls from 6.54% to -1.05%.

First: CCCCN(C)CCNC(=O)CSCc1ccc(C)cc1
Second: COC(=O)c1ccc(C2C(Oc3ccccc3C)C(=O)N2CCc2ccc(OC)c(OC)c2)cc1 (stereo not drawn)
The activity change of the first is higher: 16.4% for the first, -21.3% for the second.

Compared with `CCC1(CC)Cc2ccccc2-c2nc(CCl)[nH]c(=O)c21`, `CC1(C)Cc2ccccc2-c2nc(CN3CCOCC3)[nH]c(=O)c21` is lower in activity change: 38.6% for the first, 0% for the second.

Going from `CC(OC(=O)c1cccc(S(=O)(=O)N2CCOCC2)c1)C(=O)NCC1CCCCC1` (stereo not drawn) to `Cc1cc(NC(=O)CCC(=O)N(c2cccc(F)c2)C(C(=O)NC2CCCC2)c2ccncc2)no1` (stereo not drawn), the activity change rises from -2.42% to 10.2%.

First: COc1cc(/C=C/C(=O)OCC(=O)Nc2cccc(Oc3ccccc3)c2)ccc1O
Second: Cc1ccc(S(=O)(=O)N2CC[C@H]3[C@@H](C2)C(=O)C[C@@H](c2ccccc2)N3S(=O)(=O)c2ccc(C)cc2)cc1
The activity change of the first is higher: 15.2% for the first, -0.365% for the second.

First: Cc1cc(NC(=O)CCC(=O)N(CC(=O)NC2CCCC2)c2ccc(F)cc2)no1
Second: Cc1cc(C)cc(N(CC(=O)NC2CCCC2)C(=O)CCC(=O)Nc2cc(C)on2)c1
The activity change of the first is lower: 8.19% for the first, 23.6% for the second.

In the case of `Cc1oc2cc3oc(=O)ccc3cc2c1C`, the activity change is reported as -4.45%.

For `CC(C)N(C(=O)CSc1nc(COc2ccccc2)nc2ccccc12)C(C)C`, the activity change was -71.7% (active).
With `CCOC(=O)C1Cn2c(nc3c(c2=O)C(C)(CC)Cc2ccccc2-3)S1` (stereo not drawn) the activity change was -60.4% (active).
For `Cc1cc(NC(=O)/C=C/C(=O)N(c2ccccc2C)C(C(=O)NC2CCCC2)c2ccc(F)cc2)no1` (stereo not drawn), the activity change was -95.1% (active).
For `Cc1cc(NC(=O)/C=C/C(=O)N(CC(=O)NC2CCCC2)c2ccc(F)cc2)no1`, the activity change was -87.8% (active).
